# Assay results published in PubChem BioAssay AID1559 (National Center for Advancing Translational Sciences (NCATS), 2009).
# Inconclusive results are not listed. A call without a number means that no potency is given here. Activity calls are given as the source filed them. The call rests on the fitted dose curve; in most records, active means well fitted curve in the direction sought with a large enough effect; inconclusive means small, poorly fitted or top-dose-only effect, or another doubt; inactive means no such curve, though single readings can be large or run the other way.
# Target: Microtubule-associated protein tau (Homo sapiens) (UniProt P10636)
# Sequence (P10636 561-689 P618L limits assumed): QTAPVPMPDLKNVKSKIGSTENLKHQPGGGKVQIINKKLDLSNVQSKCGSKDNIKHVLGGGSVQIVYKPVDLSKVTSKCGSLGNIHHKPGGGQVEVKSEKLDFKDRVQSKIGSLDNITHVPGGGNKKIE
# Assay: Confirmation Concentration-Response Assay for Inhibitors of Tau Fibril Formation, Fluorescence Polarization
# Details: recombinant tau K18 P301L (four-repeat tau fragment) heparin fibrillization, Alexa594 FP; series mostly up to 57.1 µM
# Source text: NIH Molecular Libraries Probe Production Network [MLPCN] NIH Chemical Genomics Center [NCGC] MLPCN Grant: X01 MH083262-01 Assay Provider: Carlo Ballatore, University of Pennsylvania NCGC Assay Overview: The microtubule-associated protein tau is an abundant protein in the axons of neurons that stabilizes microtubules. With its ability to modulate microtubule dynamics, tau contributes directly or indirectly, to key structural and regulatory cellular functions. Particularly important is the influence tau exerts on axonal transport, which allows signaling molecules, trophic factors and other essential cellular constituents to travel along the axons. Under pathological conditions, tau becomes sequestered into insoluble aggregates called neurofibrillary tangles. This phenomenon is believed to have pathological consequences by promoting axonal transport deficits that ultimately lead to synaptic dysfunction and neuronal loss. To identify inhibitors of tau aggregation, a heparin-induced tau fibril formation assay was used that employed a recombinantly expressed fragment of tau, K18 (Q242-E372), bearing a P301L mutation (Gustke et al. 1994; Hong et al. 1998). […] Gustke, N., B. Trinczek, et al. (1994). "Domains of tau protein and interactions with microtubules." Biochemistry 33(32): 9511-22. Hong, M., V. Zhukareva, et al. (1998). "Mutation-specific functional impairments in distinct tau isoforms of hereditary FTDP-17." Science 282(5395): 1914-7. Li, W. and V. M. Lee (2006). "Characterization of two VQIXXK motifs for tau fibrillization in vitro." Biochemistry 45(51): 15692-701. von Bergen, M., S. Barghorn, et al. (2001). "Mutations of tau protein in frontotemporal dementia promote aggregation of paired helical filaments by enhancing local beta-structure." J Biol Chem 276(51): 48165-74.
# For screening, 2 uL/well human K18 P301L (15 uM unlabeled and 0.24 uM Alexa 594-labeled tau final concentrations) in reagent buffer (100 mM sodium acetate pH 7) was dispensed into black solid 1536-well plates (Grenier) using a solenoid-based dispenser. Following transfer of 23 nL compound or DMSO vehicle by a pin tool, 2 uL/well heparin (20 uM final concentration) in reagent buffer was added and the plate centrifuged 15 s at 1000 RPM. Plates were incubated 6 hr at 37 C and then 1 uL/well ThT (30 uM final concentration) was added. After a 1 hr ambient incubation, the plates were read by an Envision (Perkin Elmer) to monitor Alexa 594 FP (555 nm excitation and 632 nm emission). Keywords: NIH Roadmap, MLPCN, MLI, MLSMR, NCGC, qHTS, tau, tauopathies, Alzheimer's disease, fibril, neurodegeneration, aggregation
row,SMILES,Potency
1,COc1ccc(NC(=O)c2c(NC(=O)Cc3ccccc3)sc3c2CCCC3)cc1,inactive
2,COC(=O)C1CCc2sc(N)c(C(=O)OCc3ccccc3)c21 (stereo not given),inactive
3,S=C1Cc2ccccc2N1,inactive
4,Nc1ccc(-c2ccc3ccccc3n2)cc1,inactive
5,COc1ncc(-c2ccccc2)cc1N,inactive
6,COc1ccc(CNC(=O)Cn2nc(C)n3cccc3c2=O)cc1,inactive
7,O=C(Nc1nnc(S(=O)(=O)Nc2ccccc2)s1)C1CCCCC1,inactive
8,CC(C)(C)c1ccc(NC(=O)N2CCN(c3ccc([N+](=O)[O-])cn3)CC2)cc1,inactive
9,Cc1[nH]c(=O)c(C#N)cc1-c1ccncc1,inactive
10,O=C(Cc1ccccc1)Nc1sc2c(c1C(=O)Nc1ccc(Br)cc1)CCCC2,inactive
11,O=C(CSc1nc2scc(-c3ccco3)c2c(=O)n1-c1ccccc1)N1CCOCC1,inactive
12,COC(=O)c1c(N)sc2c1C(C(=O)OC)CC2 (stereo not given),inactive
13,COc1ccc2c(c1)c(CC(=O)N1CCOCC1)c(C)n2C(=O)c1ccc(Cl)cc1,inactive
14,N#Cc1cccc(NC(=O)c2ccc3c(c2)N(Cc2cccc(Cl)c2)C(=O)c2ccccc2S3(=O)=O)c1,inactive
15,Cn1cc(Cl)c(C(=O)Nc2cccc(Cl)c2Cl)n1,inactive
16,O=C(Nc1cccc(-c2nc3ccccc3o2)c1)c1cc([N+](=O)[O-])ccc1N1CCOCC1,inactive
17,COc1ccc(NC(=O)C2CCN(S(=O)(=O)c3c(C)noc3/C=C/c3cccs3)CC2)cc1Cl,inactive
18,COC(=O)CSc1nc2ccc(NC(=O)CSc3nnnn3Cc3ccccc3)cc2s1,inactive
19,CC(=O)Nc1sc(C)c2cnn(-c3ccccc3)c(=O)c12,inactive
20,CCOC(=O)N1CCN(C(=O)CN2C(=O)/C(=C\c3cccc(OC)c3)SC2=S)CC1,inactive

row,SMILES,Potency
1,Cc1ccc(NC(=O)c2c(NC(=O)Cc3ccccc3)sc3c2CCCC3)cc1,inactive
2,O=C(O)CN1C(=O)/C(=C/c2ccc(-c3cccc(Cl)c3)o2)SC1=S,inactive
3,CCOC(=O)c1c(N)sc2c1CN(C)CC2,inactive
4,Cc1sc(N)c2c(=O)n(-c3ccccc3)ncc12,inactive
5,COc1ccc(OC)c(NC(=O)c2c(NCc3cccs3)sc3c2CCCC3)c1,inactive
6,COc1cc(/C=N/N=C2/NC(=O)C(CC(=O)O)S2)ccc1OCc1ccc(Cl)cc1 (stereo not given),inactive
7,Nc1scc2c(C(=O)O)nn(-c3ccccc3)c(=O)c12,7.08 µM (active)
8,CCOC(=O)c1nn(-c2ccccc2F)c(=O)c2c(N)scc12,inactive
9,Cc1cc2c(N)cccc2nn1,39.8 µM (active)
10,Cc1nc2ccccc2oc1=O,inactive
11,NC[C@@H](O)c1ccc(O)c(O)c1,inactive
12,COc1ccc2oc(-c3ccc(NC(=O)c4ccc(N5CCOCC5)c([N+](=O)[O-])c4)cc3)nc2c1,inactive
13,CCN(CC)S(=O)(=O)c1cccc(NC(=O)Nc2cccc(C(F)(F)F)c2)c1,2.82 µM (active)
14,CCOC(=O)c1nn(-c2cccc(C(F)(F)F)c2)c(=O)c2c(N)scc12,inactive
15,O=C(Cc1ccccc1)Nc1sc2c(c1C(=O)Nc1cccc(Cl)c1)CCCC2,inactive
16,COC(=O)c1c(NC(=O)C(C)(C)C)sc2c1C(C(=O)OC)CC2 (stereo not given),inactive
17,CCOC(=O)c1nn(-c2ccccc2)c(=O)c2c(N)sc(C)c12,inactive
18,O=C(NCc1cccnc1)C1CCN(S(=O)(=O)c2cccs2)CC1,inactive
19,O=S(=O)(c1ccc(NC(=S)N/N=C/c2ccc(N3CCOCC3)cc2)cc1)N1CCOCC1,inactive
20,NCCc1ccc(O)c(O)c1,inactive
